# “And” between values parts separate entries of the source, which are not always exact repeats. Equal entries are not always repeated. Records with an inconclusive call do not appear. The source made the active and inactive calls. Unless noted, calls come from the whole dose curve; as a rule, active = well fitted curve in either direction with a large enough effect (not every such curve was filed as active); inconclusive = small, poorly fitted or top-dose-only effect, or another doubt; inactive = flat fitted curve, though single readings scatter.
# Legend:
# [1] = AP1 Signaling Pathway (AID 357); conditions: ME-180 AP-1-bla reporter, EGF-induced, beta-lactamase ratio, 5 h; at 7.69 µM (top of the series) unless noted;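 note: ME-180 reporter cells stimulated with EGF at its EC50 level; % is set by controls: 0 for no effect and ±100 for the full control effect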
# Method in brief: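 A ratiometric CCF4 readout (405 nm excitation; 460 and 530 nm emission) quantified AP-1-driven beta-lactamase in ME-180 cells after 5 h with compound and EC50 EGF; AC50 values were derived for activators and inhibitors.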
# [2] = molecular target: Cytochrome P450 1A2 (Homo sapiens) (UniProt P05177); experiment: p450-cyp1a2 (AID 410; calls by dose curve; note: potency is the fitted concentration of half-maximal effect;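 for activity change, negative = inhibition: -100% = full effect of reference inhibitor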)
# Method in brief: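 O-Demethylation of luciferin 6' methyl ether by human CYP1A2 is monitored as luciferase luminescence. Substrate sits at Km (100uM); enzyme is 20nM. Values are scaled to 57 uM furafylline as maximal inhibition.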
# [3] = NFAT Signaling Pathway (AID 444); conditions: Jurkat NFAT-bla M1, carbachol, beta-lactamase ratio, 5 h;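 note: carbachol stimulus at about its EC50 of 1 µM final; % is set by controls: 0 for no effect and ±100 for the full control effect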
# Method in brief: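 Jurkat cells carrying an NFAT-driven β-lactamase reporter and co-transfected muscarinic M1 receptor were treated with compound plus carbachol (1 uM final, an EC50 level) for 5 h at 37 °C. CCF4 loading followed for 1 h at RT; 460/530 nm ratio gave %activity.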
# [4] = Stat Signaling Pathway (AID 446); conditions: ME-180 (cervical carcinoma) SIE beta-lactamase reporter, IL-6 stimulated, 5 h;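 note: ME-180 cervical cancer cells given 40 pM IL-6 alongside compound; SIE-controlled beta-lactamase reporter measured as 460/530 nm FRET emission ratio; % is set by controls: 0 for no effect and ±100 for the full control effect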
# Method in brief: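 Emission at 460 and 530 nm (excitation 405 nm) reports SIE-controlled beta-lactamase in ME-180 cells. Cells received compound with 40 pM IL-6 for 5 hrs at 37 C; data scaled between 300 pM IL-6 and 125 nM JAK-inhibitor controls.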
# [5] = molecular target: Glucocorticoid receptor (Homo sapiens) (UniProt P04150); experiment: GR-GFP Redistribution (AID 450;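 active = compounds whose dose series gives a full or clear partial fitted curve of increased nuclear translocation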; note: potency is the fitted concentration of half-maximal effect); conditions: U2OS GR-GFP nuclear translocation, laser cytometry, 2 h
# [6] = molecular target: Glucocorticoid receptor (Homo sapiens) (UniProt P04150); experiment: GR-EFC Redistribution (AID 451; calls by dose curve; note: potency is the fitted concentration of half-maximal effect); conditions: CHO-K1 GR-EFC translocation, beta-gal luminescence, 2 h
# Method in brief: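 CHO-K1 cells stably expressing nuclear-localized β-gal enzyme acceptor and GR fused C-terminally to the enzyme donor fragment; ligand-driven nuclear translocation restores β-gal by complementation. Compounds titrated up to 46 uM final, 2 h at 37 °C; luminescence read.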
# [7] = molecular target: Mitogen-activated protein kinase 10 (Mus musculus) (UniProt Q61831); experiment: JNK3 AlphaScreen Assay (AID 530);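 note: kinase came from lysate of stimulated human HepG2 cells; signal reports phosphorylation of biotinylated GST-cJun 1-79 at Ser73 with 10 µM ATP; % is set by controls: 0 for no effect and ±100 for the full control effect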
# Method in brief: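 Phosphorylation of biotinylated GST-cJun(1-79) at Ser73 is measured by AlphaScreen proximity luminescence. Enzyme is JNK3 in HepG2 lysates activated with interleukin-1beta and tumor necrosis factor alpha; ATP is 10 uM final.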
# [8] = molecular target: 3',5'-cyclic-AMP phosphodiesterase 4B (Homo sapiens) (UniProt Q07343); experiment: qHTS Assay for Inhibitors of PDE-IV (AID 607; active = well fitted activation curve with a large enough effect in the main read-out, with a control signal flat, not every such curve was filed as active; note: % of control where 0% means no effect)
# Method in brief: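 The readout is membrane depolarisation from a cAMP-sensing CNG channel, detected with a potential dye at ex 535/em 590. Cells were HEK293-derived (endogenous PDE-IV) at 1000 cells/well, titrated up to 22.9 uM final.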
# [9] = qHTS Assay for Lipid Storage Modulators (AID 1519; calls by dose curve); conditions: Drosophila S3 cells, BODIPY lipid droplet/cell ratio, laser cytometry, cells loaded with oleic acid
# Method in brief: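 Cells seeded at 5,000 per well were treated with compounds over a concentration series and loaded with oleic acid (400 uM, as added). Lipid droplet fluorescence (488 nm excitation, 500-530 nm channel) was read by laser-scanning cytometry and normalized to 20 uM Triacsin C.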
# [10] = molecular target: Ubiquitin carboxyl-terminal hydrolase 1 (Homo sapiens) (UniProt O94782); experiment: Inhibitors of USP1/UAF1: Pilot qHTS (AID 504865; active = well fitted curve in the direction sought with a large enough effect; an effect the other way counts as inactive or inconclusive; note: nearly all actives have a fitted effect of over 35% in size; note: potency is the fitted concentration of half-maximal effect)
# Method in brief: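 USP1/UAF1 complex (1nM) preincubated with compound 15 min at room temperature, then Ub-Rho substrate (150nM final) added. Fluorescence read kinetically at 480/540 nm, 6 reads every 60 seconds. Buffer: 50mM HEPES pH 7.8, 0.5mM EDTA, 0.1 mg/ml BSA, 1mM TCEP, 0.01% Tween-20.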
# [11] = molecular target: Cytochrome P450 3A4 (Homo sapiens) (UniProt P08684); experiment: qHTS Assay for Activators of Cytochrome P450 3A4 (AID 885; active = well fitted curve in the direction sought with a large enough effect; an effect the other way counts as inactive or inconclusive; note: nearly all actives have a fitted effect of over 65% in size)
# Method in brief: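 Activators are scored by enhanced luminescence from CYP3A4 conversion of luciferin-PPXE (25uM, equal to KM) to luciferin, after 60 min at RT with an NADPH-regenerating system.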
# [12] = molecular target: Luciferin 4-monooxygenase (Photinus pyralis) (UniProt P08659); experiment: Biochemical firefly luciferase enzyme assay for NPC (AID 624030; active = well fitted curve in the direction sought with a large enough effect; an effect the other way counts as inactive or inconclusive;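 note: purified P. pyralis luciferase at 10 nM with luciferin and ATP substrate; 0% = DMSO and -100% = full luciferase inhibition by PTC124 control; nearly all actives have a fitted effect of over 70% in size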)
# Method in brief: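 Counter-screen for direct inhibition of the luciferase enzyme by approved-drug library compounds, run at 10 nM enzyme in 50 mM Tris acetate (final). Luminescence was read within 5 min of enzyme-buffer addition and normalized to PTC124 versus DMSO (0%).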
# [13] = qHTS profiling for inhibitors of Plasmodium falciparum proliferation (AID 504749; active = well fitted curve in the direction sought with a large enough effect; an effect the other way counts as inactive or inconclusive;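 note: 0% = DMSO vehicle and full inhibition = artemisinin control; nearly all actives have a fitted effect of over 60% in size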); conditions: P. falciparum in erythrocytes, SYBR Green DNA, 72 h, at 12.8 µM (top of the series)
# Method in brief: (§1)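 Quantitative HTS: compounds pinned into medium, infected erythrocytes added (0.3% parasitemia, 2.5% hematocrit), 72 h culture at 37 C under 5% CO2. Saponin/Triton lysis with SYBR Green I, overnight RT, then fluorescence read.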
# ATS189 = experiment: as above; conditions: P. falciparum in erythrocytes, SYBR Green DNA, 72 h; series mostly up to 12.8 µM
# Method in brief: as §1
# CP201 = experiment: as above; conditions: P. falciparum in erythrocytes, SYBR Green DNA, 72 h; series mostly up to 12.8 µM
# Method in brief: as §1
# CP291 = experiment: as above; conditions: P. falciparum in erythrocytes, SYBR Green DNA, 72 h; series mostly up to 12.8 µM
# Method in brief: as §1
# DFO2036 = experiment: as above; conditions: P. falciparum in erythrocytes, SYBR Green DNA, 72 h; series mostly up to 12.8 µM
# Method in brief: as §1
# PC49 = experiment: as above; conditions: P. falciparum in erythrocytes, SYBR Green DNA, 72 h; series mostly up to 12.8 µM
# Method in brief: as §1
# TAB113 = experiment: as above; conditions: P. falciparum in erythrocytes, SYBR Green DNA, 72 h; series mostly up to 12.8 µM
# Method in brief: as §1
# [14] = at 7.69 µM (top of the series) unless noted
# [15] = measured here: cell count channel max response
# [16] = measured here: lipid channel max response
# Sequence of 3',5'-cyclic-AMP phosphodiesterase 4B (Homo sapiens) (Q07343 whole entry, looked up): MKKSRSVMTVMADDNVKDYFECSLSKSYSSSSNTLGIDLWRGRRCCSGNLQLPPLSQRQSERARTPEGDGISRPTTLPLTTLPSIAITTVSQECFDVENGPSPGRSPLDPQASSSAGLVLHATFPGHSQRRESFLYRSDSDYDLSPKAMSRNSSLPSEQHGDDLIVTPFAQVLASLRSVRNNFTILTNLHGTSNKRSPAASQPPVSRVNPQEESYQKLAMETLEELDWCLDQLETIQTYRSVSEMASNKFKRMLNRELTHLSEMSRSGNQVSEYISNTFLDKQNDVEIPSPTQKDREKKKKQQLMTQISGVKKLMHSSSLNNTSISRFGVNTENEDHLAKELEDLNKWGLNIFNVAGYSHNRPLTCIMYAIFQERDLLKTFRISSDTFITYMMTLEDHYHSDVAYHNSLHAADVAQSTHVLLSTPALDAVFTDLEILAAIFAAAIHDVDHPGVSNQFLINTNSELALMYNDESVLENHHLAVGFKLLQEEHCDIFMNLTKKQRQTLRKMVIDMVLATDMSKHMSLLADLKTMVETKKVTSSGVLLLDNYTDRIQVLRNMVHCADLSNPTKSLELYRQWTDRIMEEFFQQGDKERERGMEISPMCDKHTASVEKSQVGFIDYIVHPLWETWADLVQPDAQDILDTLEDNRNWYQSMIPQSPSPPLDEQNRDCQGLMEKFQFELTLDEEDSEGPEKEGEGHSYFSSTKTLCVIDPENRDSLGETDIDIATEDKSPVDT
# Sequence of Glucocorticoid receptor (Homo sapiens) (P04150 whole entry, looked up, the tested form may be a part): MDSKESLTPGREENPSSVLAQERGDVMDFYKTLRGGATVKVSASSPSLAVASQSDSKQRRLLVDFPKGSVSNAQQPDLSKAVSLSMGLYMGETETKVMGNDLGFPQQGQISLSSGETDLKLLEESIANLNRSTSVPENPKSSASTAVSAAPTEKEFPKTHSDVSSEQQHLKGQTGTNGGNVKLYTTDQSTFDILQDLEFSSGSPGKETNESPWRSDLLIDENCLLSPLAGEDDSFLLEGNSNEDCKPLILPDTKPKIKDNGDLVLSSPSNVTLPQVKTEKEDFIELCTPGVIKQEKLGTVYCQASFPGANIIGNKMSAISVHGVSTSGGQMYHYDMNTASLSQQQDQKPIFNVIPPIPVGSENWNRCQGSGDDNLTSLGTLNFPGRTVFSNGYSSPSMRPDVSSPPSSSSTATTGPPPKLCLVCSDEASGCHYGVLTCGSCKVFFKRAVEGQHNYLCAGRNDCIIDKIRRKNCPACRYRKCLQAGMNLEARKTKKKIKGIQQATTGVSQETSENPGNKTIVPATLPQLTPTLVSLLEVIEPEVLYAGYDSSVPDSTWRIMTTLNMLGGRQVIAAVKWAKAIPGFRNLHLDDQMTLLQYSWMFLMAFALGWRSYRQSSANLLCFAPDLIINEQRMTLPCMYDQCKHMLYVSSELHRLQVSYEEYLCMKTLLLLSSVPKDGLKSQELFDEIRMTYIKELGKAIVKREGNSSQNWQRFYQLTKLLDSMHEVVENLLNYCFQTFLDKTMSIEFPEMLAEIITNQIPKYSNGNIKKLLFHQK
# Sequence of Ubiquitin carboxyl-terminal hydrolase 1 (Homo sapiens) (O94782 whole entry, looked up): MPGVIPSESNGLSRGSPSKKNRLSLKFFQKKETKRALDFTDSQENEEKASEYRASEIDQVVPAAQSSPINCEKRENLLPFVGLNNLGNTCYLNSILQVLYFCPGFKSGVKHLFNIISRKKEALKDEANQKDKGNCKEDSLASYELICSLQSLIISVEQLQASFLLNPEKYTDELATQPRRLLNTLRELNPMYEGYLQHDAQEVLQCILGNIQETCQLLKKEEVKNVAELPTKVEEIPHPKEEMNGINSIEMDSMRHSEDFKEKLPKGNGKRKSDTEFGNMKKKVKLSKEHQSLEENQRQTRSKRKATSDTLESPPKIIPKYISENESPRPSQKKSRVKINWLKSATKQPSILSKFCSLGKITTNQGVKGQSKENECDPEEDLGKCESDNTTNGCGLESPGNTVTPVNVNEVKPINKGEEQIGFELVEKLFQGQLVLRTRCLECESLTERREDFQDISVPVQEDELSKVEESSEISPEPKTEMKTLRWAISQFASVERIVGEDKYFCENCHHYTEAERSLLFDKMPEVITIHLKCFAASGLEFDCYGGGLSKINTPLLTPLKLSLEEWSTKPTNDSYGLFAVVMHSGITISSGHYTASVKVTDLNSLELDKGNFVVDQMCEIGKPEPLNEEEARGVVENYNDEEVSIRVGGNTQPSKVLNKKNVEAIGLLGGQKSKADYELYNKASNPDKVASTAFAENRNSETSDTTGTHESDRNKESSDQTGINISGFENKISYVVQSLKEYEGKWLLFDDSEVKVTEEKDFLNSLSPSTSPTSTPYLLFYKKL
# Sequence of Cytochrome P450 1A2 (Homo sapiens) (P05177 whole entry, looked up): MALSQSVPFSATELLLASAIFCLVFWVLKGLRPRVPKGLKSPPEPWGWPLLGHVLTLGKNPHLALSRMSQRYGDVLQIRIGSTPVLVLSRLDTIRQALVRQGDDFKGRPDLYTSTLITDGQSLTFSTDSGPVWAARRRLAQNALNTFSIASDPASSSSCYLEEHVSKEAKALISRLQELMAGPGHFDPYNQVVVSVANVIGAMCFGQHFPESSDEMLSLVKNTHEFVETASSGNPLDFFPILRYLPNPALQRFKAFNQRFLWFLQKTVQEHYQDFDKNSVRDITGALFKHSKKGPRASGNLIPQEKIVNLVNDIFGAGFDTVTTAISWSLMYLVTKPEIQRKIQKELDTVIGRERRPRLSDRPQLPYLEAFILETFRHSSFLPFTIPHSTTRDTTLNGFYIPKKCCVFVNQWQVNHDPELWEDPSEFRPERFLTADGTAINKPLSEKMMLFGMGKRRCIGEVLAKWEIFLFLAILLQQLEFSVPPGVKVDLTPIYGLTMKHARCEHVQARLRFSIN
# Sequence of Cytochrome P450 3A4 (Homo sapiens) (P08684 whole entry, looked up): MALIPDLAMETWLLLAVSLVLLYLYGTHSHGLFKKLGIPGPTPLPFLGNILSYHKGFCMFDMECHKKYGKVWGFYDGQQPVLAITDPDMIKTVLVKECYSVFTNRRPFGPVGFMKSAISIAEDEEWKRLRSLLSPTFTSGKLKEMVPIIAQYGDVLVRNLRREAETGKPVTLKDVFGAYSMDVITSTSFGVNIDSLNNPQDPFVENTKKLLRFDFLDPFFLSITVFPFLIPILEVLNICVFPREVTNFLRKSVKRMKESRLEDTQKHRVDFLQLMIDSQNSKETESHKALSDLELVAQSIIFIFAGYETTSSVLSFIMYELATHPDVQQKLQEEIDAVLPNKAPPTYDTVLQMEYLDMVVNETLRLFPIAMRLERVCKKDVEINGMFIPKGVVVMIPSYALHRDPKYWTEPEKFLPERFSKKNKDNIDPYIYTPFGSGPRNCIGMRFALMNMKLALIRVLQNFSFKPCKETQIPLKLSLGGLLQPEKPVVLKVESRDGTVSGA
# Sequence of Luciferin 4-monooxygenase (Photinus pyralis) (P08659 whole entry, looked up): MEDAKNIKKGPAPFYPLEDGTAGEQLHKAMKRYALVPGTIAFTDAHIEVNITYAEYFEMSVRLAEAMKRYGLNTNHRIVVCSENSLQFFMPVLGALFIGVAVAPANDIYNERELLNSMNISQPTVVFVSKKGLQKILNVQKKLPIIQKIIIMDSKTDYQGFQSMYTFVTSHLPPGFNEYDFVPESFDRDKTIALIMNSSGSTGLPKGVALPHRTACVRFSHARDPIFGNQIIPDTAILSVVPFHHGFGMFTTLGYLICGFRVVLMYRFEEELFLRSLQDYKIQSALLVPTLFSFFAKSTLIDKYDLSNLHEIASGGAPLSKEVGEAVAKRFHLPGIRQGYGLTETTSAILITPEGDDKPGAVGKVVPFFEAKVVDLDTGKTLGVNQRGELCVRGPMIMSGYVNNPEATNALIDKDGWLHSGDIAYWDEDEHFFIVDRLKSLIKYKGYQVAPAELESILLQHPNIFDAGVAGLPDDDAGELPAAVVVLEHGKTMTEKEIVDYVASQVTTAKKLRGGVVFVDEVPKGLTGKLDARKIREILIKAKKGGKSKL
smiles,measurement,setting,value
C[C@@](N)(Cc1ccc(O)cc1)C(=O)O,"activity change, negative = inhibition",[1],-8.05% [at 38 µM] (inactive) and -6.78% [at 38 µM] (inactive)
same,Potency,[2],inactive
same,"activity change, negative = inhibition",[3]; [14],-13% [at 38 µM] (inactive) and 8.58% [at 38 µM] (inactive)
same,"activity, negative = inhibition",[4]; [14],3.69% [at 38 µM] (inactive)
same,Potency,[5],> 46 µM (inactive)
same,Potency,[6],> 46 µM (inactive)
same,Potency,[7],inactive
same,Potency,[8],inactive
same,"activity change, negative = inhibition",[9]; at 57.5 µM (top of the series),1.23% (inactive)
same,max response,[9]; [15],15.7%
same,max response,[9]; [16],18.3%
same,Potency,[10],inactive
CCCN1C[C@H](CSC)C[C@H]2c3cccc4[nH]cc(c34)C[C@@H]21,"activity change, negative = inhibition",[1],-5.45% [at 17.2 µM] (inactive)
same,Potency,[2],3.16 µM (active) and 1.58 µM (active)
same,"activity, negative = inhibition",[4]; [14],6.37% [at 17.2 µM] (inactive)
same,Potency,[5],> 20.6 µM (inactive) and > 46 µM (inactive)
same,Potency,[6],> 20.6 µM (inactive) and > 46 µM (inactive)
same,Potency,[7],inactive
same,Potency,[11],inactive
same,"activity change, negative = inhibition",[9]; at 25.7 µM (top of the series),-0.938% (inactive)
same,max response,[9]; [15],-9.01%
same,max response,[9]; [16],-9.12%
Cn1c(=O)c2c(ncn2C[C@@H](O)CO)n(C)c1=O,"activity change, negative = inhibition",[1],9.72% [at 17.2 µM] (inactive)
same,Potency,[2],inactive
same,"activity change, negative = inhibition",[3]; [14],-4.3% [at 17.2 µM] (inactive)
same,"activity, negative = inhibition",[4]; [14],11.3% [at 17.2 µM] (inactive)
same,Potency,[5],> 20.6 µM (inactive)
same,Potency,[6],> 20.6 µM (inactive)
same,Potency,[7],inactive
same,Potency,[8],inactive
same,"activity change, negative = inhibition",[9]; at 25.7 µM (top of the series),0.654% (inactive)
same,max response,[9]; [15],-0.539%
same,max response,[9]; [16],-0.706%
same,Potency,[10],inactive
same,outcome,[12],inactive
same,"activity, negative = inhibition",[13]; parasite line A,0.439% (inactive)
same,"activity, negative = inhibition",[13]; parasite line B,-2.95% (inactive)
same,Potency,ATS189,inactive
same,Potency,CP201,inactive
same,Potency,CP291,inactive
same,Potency,DFO2036,inactive
same,Potency,PC49,inactive
same,Potency,TAB113,inactive
COc1cc(C)c2c(c1C=O)Oc1c(c(C)c(O)c3c1C(O)OC3=O)OC2=O (stereo unspecified),Potency,[11],inactive
same,"activity change, negative = inhibition",[9]; at 57.5 µM (top of the series),4.32% (inactive)
same,max response,[9]; [15],5.41%
same,max response,[9]; [16],11.3%
same,Potency,[10],56.2 µM (active)
CC(=O)NCCNc1nc(-c2ccc(N(C)C)cc2)nc2ccccc12,"activity change, negative = inhibition",[1],7.41% (inactive)
same,Potency,[2],3.16 µM (active)
same,"activity change, negative = inhibition",[3]; [14],-28.2% (inactive)
same,Potency,[5],> 46 µM (inactive)
same,Potency,[6],> 46 µM (inactive)
same,Potency,[7],inactive
same,Potency,[8],inactive
same,Potency,[11],inactive
same,"activity change, negative = inhibition",[9]; at 57.5 µM (top of the series),9.02% (inactive)
same,max response,[9]; [15],13%
same,max response,[9]; [16],24.4%
same,Potency,[10],inactive
C[C@@H](C(=O)O)c1cccc(C(=O)c2ccccc2)c1,"activity change, negative = inhibition",[3]; at 17.2 µM (top of the series),5.64% (inactive)
same,"activity change, negative = inhibition",[3]; at 38 µM (top of the series),19.5% (inactive)
same,"activity, negative = inhibition",[4]; at 17.2 µM (top of the series),6.92% (inactive)
same,"activity, negative = inhibition",[4]; at 38 µM (top of the series),4.82% (inactive)
same,Potency,[7],inactive
same,Potency,[8],inactive
same,"activity change, negative = inhibition",[9]; at 25.7 µM (top of the series),-0.218% (inactive)
same,max response,[9]; [15],11.1%
same,max response,[9]; [16],10.1%
same,Potency,[10],inactive
same,outcome,[12],inactive
